Some test systems named below: SW-620 colon; MCF7 breast; HCT-116 colon; HCC-2998 colon; KM12 colon; MDA-MB-435 melanoma.
Common to all, as to test: NCI-60 one-dose screen, 48 h (100 = growth as untreated, 0 = no growth, -100 = all killed)
Settings in all cases: 10 µM

This is part of a sample that, as a whole, favours compounds with a hit. Of some 83,000 tested, about 20% had one in any assay.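 Assay: single dose, 48 h. Readout: percent growth (0 = no net growth; negative = cell death). Active: <10.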 Values without a mark were called inactive. Active and inactive are the calls of the source.

Consider `O=C(Nc1ccncc1)C(=O)c1cn(S(=O)(=O)c2cc(Cl)cc(Cl)c2)c2ccccc12`, for which the growth was 64.9% in the assay with SW-620 colon; 43.9% in the assay on MCF7 breast; 51.4% with HCT-116 colon; 65.7% with HCC-2998 colon; 55.3% with KM12 colon.
`CCN1CCC(CCOC)(CN2c3ccccc3Sc3ccc(Cl)cc32)C1` (centres undefined): the growth in the assay with MDA-MB-435 melanoma is 10.9%; with SW-620 colon, 54%; with MCF7 breast, 22.9%; with HCT-116 colon, 28.8%; in the assay on HCC-2998 colon, 40.5%; in the assay with KM12 colon it was 29.8%.
Consider `CCCCOc1ccc(NC(=O)Nc2nnc(C)s2)cc1`, for which the growth is 101% in the assay with MDA-MB-435 melanoma; 111% in the assay with SW-620 colon; 88.1% in the assay with MCF7 breast; 94.9% with HCT-116 colon; 93.2% in the assay on HCC-2998 colon; 103% in the assay on KM12 colon.
In the case of `CCc1ccc2c(c1)N(CCO)C1=C(C(=O)OC1)C2c1cc(OC)c(OC)c(OC)c1` (centres undefined), the growth was -69.9% (active) with MDA-MB-435 melanoma; 23% with SW-620 colon; 19.4% with MCF7 breast; 7.59% (active) in the assay with HCT-116 colon; -29.6% (active) in the assay with KM12 colon.
As to `COc1ccc(/C=C/C(=O)Nc2ccc(-c3nc4ccc(F)cc4s3)cc2)cc1`, the growth was 97% in the assay with MDA-MB-435 melanoma; 106% with SW-620 colon; 38.9% in the assay on MCF7 breast; 88.5% in the assay with HCT-116 colon; 99.1% in the assay on HCC-2998 colon; 101% with KM12 colon.
For the compound `CC1(O)CCC2CC3OC3(C)CCC3OC3(C)CCC1C2(C)C` (centres undefined), the growth with MDA-MB-435 melanoma is 107%; with SW-620 colon, 99.6%; in the assay with MCF7 breast, 103%; in the assay with HCT-116 colon, 100%; in the assay on KM12 colon it was 111%.
Turning to `O=C1Nc2ccc(Cl)cc2/C1=C\c1c(-c2ccc(Cl)cc2)nc2sc(C3CC3)nn12`, the growth in the assay with MDA-MB-435 melanoma is 77%; with SW-620 colon, 80.8%; in the assay on MCF7 breast, 60.7%; in the assay with HCT-116 colon, 41.4%; in the assay on HCC-2998 colon it was 83.7%; in the assay on KM12 colon, 82.7%.
As for `O=[N+]([O-])c1cccc(N=Cc2ccc3c(c2)OCO3)c1`, the growth is 108% with SW-620 colon; 103% in the assay on MCF7 breast; 106% with HCT-116 colon; 98.3% in the assay on HCC-2998 colon; 112% with KM12 colon.
Taken in the same sequence, the figures for `COc1cc2nc(Nc3cccc(C(=O)O)c3)nc(N)c2cc1OC` were 96.3%, 97.8%, -100% (active), 135% and 108%.
Regarding `COc1ccc(-c2nn(-c3cccc(NC(=O)c4cccc(C(F)(F)F)c4)c3)cc2-c2ccncc2)cc1Cl`, the growth was -67.9% (active) with MDA-MB-435 melanoma; 36% in the assay with SW-620 colon; 9.92% (active) in the assay on MCF7 breast; 14.5% in the assay with HCT-116 colon; 33.6% in the assay with HCC-2998 colon; 15.4% in the assay on KM12 colon.
With `O=[N+]([O-])c1cccc(-c2ncc(-c3ccc(Cl)cc3Cl)[nH]2)c1`, the growth was 76.5% with MDA-MB-435 melanoma; -88% (active) in the assay on SW-620 colon; -8.38% (active) with MCF7 breast; 58.1% in the assay on HCC-2998 colon; 15.7% in the assay on KM12 colon.
In the case of `O=C(Nc1ccc(Cl)c(Cl)c1)Nc1c(Oc2ccc(Cl)c(Cl)c2)ccc(Cl)c1S(=O)(=O)O`, the growth was -31.4% (active) with MDA-MB-435 melanoma; 23.6% in the assay on SW-620 colon; 24.6% with MCF7 breast; 23.5% in the assay with HCT-116 colon; 25.2% in the assay on HCC-2998 colon; 33.2% in the assay on KM12 colon.
As to `Cc1ccc(-c2n[nH]c(=O)c3noc(-c4ccc(C)cc4)c23)cc1`, the growth was -13.3% (active) in the assay with MDA-MB-435 melanoma; 28% in the assay with SW-620 colon; 20.2% with MCF7 breast; 32.2% in the assay on HCT-116 colon; 70.3% in the assay on HCC-2998 colon; 35.9% with KM12 colon.
As for `O=[N+]([O-])c1ccc(Oc2cccnc2)c([N+](=O)[O-])c1`, the growth with MDA-MB-435 melanoma is 26.9%; in the assay with SW-620 colon it was 1.5% (active); in the assay with MCF7 breast, 46.7%; in the assay on HCT-116 colon, 8.43% (active); in the assay on KM12 colon it was 56.8%.
Turning to `COc1ccc2c(c1)[n+]([O-])c(C#N)c(NC(=O)c1ccco1)[n+]2[O-]`, the growth is 104% with MDA-MB-435 melanoma; 108% in the assay with SW-620 colon; 90.8% in the assay on MCF7 breast; 99.9% in the assay with HCT-116 colon; 105% in the assay on KM12 colon.
As for `O=C(Nc1ccncc1)C(=O)c1cn(S(=O)(=O)c2cccc(Cl)c2)c2ccccc12`, the growth in the assay with MDA-MB-435 melanoma is 1.36% (active); in the assay on SW-620 colon it was 47%; with MCF7 breast, 29.3%; in the assay with KM12 colon it was 51.5%.
Take `ClC(Cl)(Cl)c1nc2nccnc2[nH]1`: the growth was 102% with MDA-MB-435 melanoma; 107% with SW-620 colon; 94.1% with MCF7 breast; 103% with HCT-116 colon; 122% in the assay on HCC-2998 colon; 106% with KM12 colon.
Take `Cc1cccc(NC2=C(C#N)C(=O)NC3(CCCC3)S2)c1`: the growth was 101% in the assay on MDA-MB-435 melanoma; 103% in the assay on SW-620 colon; 89.8% in the assay on MCF7 breast; 95.8% in the assay on HCC-2998 colon; 104% in the assay with KM12 colon.
Take `O=C1/C(=C\c2cn(C(=O)c3ccc(Cl)cc3)c3ccccc23)c2ccccc2N1C(=O)c1ccc(Cl)cc1`: the growth in the assay on MDA-MB-435 melanoma is 97.6%; with SW-620 colon, 93.1%; with MCF7 breast it was 71.1%; in the assay on HCT-116 colon, 65.1%; with KM12 colon it was 24.3%.
In the case of `N#Cc1cc(-c2cc3ccccc3o2)oc1N`, the growth in the assay with MDA-MB-435 melanoma is 5.63% (active); in the assay with SW-620 colon it was 12%; in the assay on MCF7 breast, 22.9%; in the assay with HCT-116 colon, 8.05% (active); in the assay on KM12 colon, 0.443% (active).
Consider `Fc1ccc2nc(-c3nc(-c4ccccc4)n4ccccc34)[nH]c2c1`, for which the growth in the assay with MDA-MB-435 melanoma is -19.4% (active); in the assay on SW-620 colon, 26.5%; in the assay with MCF7 breast, -12.6% (active); in the assay on HCC-2998 colon it was 29.2%.
As for `CCCCCCCCCCCCCCCCN(C(C)c1ccccc1)S(=O)(=O)c1ccc(OC)c(N)c1` (centres undefined), the growth in the assay on MDA-MB-435 melanoma is 108%; with SW-620 colon, 99.7%; in the assay on MCF7 breast, 95.9%; in the assay on HCT-116 colon it was 101%; in the assay with HCC-2998 colon, 97.6%; in the assay with KM12 colon, 100%.
As for `O=C1/C(=C\c2ccc(F)cc2)CN(C(=O)c2ccc([N+](=O)[O-])cc2)C/C1=C\c1ccc(F)cc1`, the growth in the assay on SW-620 colon is -58.4% (active); in the assay with MCF7 breast it was -9.52% (active); in the assay with HCT-116 colon it was -72.7% (active); with HCC-2998 colon, -79.1% (active).
Turning to `CC1CC(=O)OC(C)C1` (centres undefined), the growth is 96.7% in the assay with MDA-MB-435 melanoma; 107% with SW-620 colon; 91.1% in the assay on MCF7 breast; 104% in the assay on HCT-116 colon; 92.5% with HCC-2998 colon; 110% in the assay with KM12 colon.
Consider `COc1cc(/C=N/NC(=O)c2ccccc2Nc2cccc(C(F)(F)F)c2)cc(OC)c1OC`, for which the growth is -34% (active) in the assay with MDA-MB-435 melanoma; 3.91% (active) in the assay with SW-620 colon; 5.18% (active) in the assay with MCF7 breast; 158% with HCT-116 colon; 28.2% in the assay on HCC-2998 colon; 16.6% with KM12 colon.
Consider `CNc1ccc(CSc2ccc(C)cc2)cc1`, for which the growth is 93.7% in the assay on SW-620 colon, 77% in the assay on MCF7 breast, 93.6% in the assay on HCT-116 colon and 94% in the assay with HCC-2998 colon.
On to `c1ccc(C(NC2CC3CCC2C3)c2ccccc2)cc1` (centres undefined), for which the growth in the assay on MDA-MB-435 melanoma was 91.6%; with SW-620 colon it was 106%; with MCF7 breast, 98.4%; in the assay with HCT-116 colon it was 89.9%; in the assay with HCC-2998 colon it was 102%; in the assay with KM12 colon, 95%.
Regarding `Cc1cc(C)c(CCc2cc(C)c(C)cc2C)cc1C`, the growth with MDA-MB-435 melanoma was 98%; in the assay on SW-620 colon it was 105%; in the assay on MCF7 breast it was 105%; in the assay on HCT-116 colon, 106%; in the assay with HCC-2998 colon, 101%; in the assay with KM12 colon, 106%.
Regarding `COc1cc2c(cc1OCCCN1CCN(c3ncnc4ccccc34)CC1)N=CC1CCCN1C2=O` (centres undefined), the growth with SW-620 colon was -24% (active); with MCF7 breast, -17.4% (active); in the assay with HCT-116 colon, 11.7%; in the assay with KM12 colon, -24.8% (active).
For `CC/C(C)=C(\C)C(=O)O`, the growth with SW-620 colon is 105%; with MCF7 breast, 98.6%; with HCT-116 colon, 109%; in the assay with HCC-2998 colon, 108%; in the assay on KM12 colon, 103%.
On to `Cc1cs/c(=N\NC(=O)c2cc(-c3cc4ccccc4o3)nn2-c2ccccc2)n1-c1ccccc1`, for which the growth was 102% with MDA-MB-435 melanoma; 93.4% with SW-620 colon; 73.4% in the assay with MCF7 breast; 83% in the assay on HCT-116 colon; 98.6% with KM12 colon.
On to `COc1ccc(/C=C/C(=O)Nc2ccc(-c3nc4ccc(OC)cc4s3)cc2)cc1`, for which the growth with SW-620 colon was 114%; with MCF7 breast, 85.3%; with HCT-116 colon, 105%; in the assay on HCC-2998 colon, 110%; with KM12 colon, 111%.
As to `O=C(N/N=C\c1cc(Cl)ccc1[N+](=O)[O-])c1ccco1`, the growth in the assay with SW-620 colon is 102%; in the assay with MCF7 breast, 57%; with HCT-116 colon, 113%; with HCC-2998 colon it was 103%; in the assay on KM12 colon, 102%.
With `Cn1c([N+](=O)[O-])cnc1/C=C1\Oc2ccc(Cl)cc2C1=O`, the growth in the assay with MDA-MB-435 melanoma is -62.7% (active); with SW-620 colon, -61.6% (active); in the assay with MCF7 breast it was 1.32% (active); in the assay on HCT-116 colon, -46.6% (active); in the assay with HCC-2998 colon, -58.6% (active); in the assay on KM12 colon it was -37% (active).

The values are drawn from PubChem BioAssay (NCI).
